Measurements as given in PubChem BioAssay (NCATS).
Records with an inconclusive call do not appear. Unmarked numbers belong to inactive results. Calls of active or inactive are those of the source. Calls follow the shape of the dose curve; as a rule, active = well fitted inhibition curve with a large enough effect; inconclusive = small, poorly fitted or top-dose-only effect; inactive = no such curve, though single readings can be large or run the other way.

Target: N-terminal Xaa-Pro-Lys N-methyltransferase 1 (Homo sapiens) (UniProt Q9BV86)
Test: qHTS Assay for Inhibitors of N-terminal methyltransferase 1 (NTMT1): LOPAC validation of the NTMT1 SAHH-coupled ThioGlo3 Assay (AID 1347143);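 also: SAH from peptide methylation measured as thiol fluorescence via SAHH coupling and ThioGlo3; nearly all actives have a fitted effect of over 70% in size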
Settings: recombinant NTMT1, SAHH-coupled ThioGlo3 fluorescence; series mostly up to 114 µM; activity change, negative = inhibition: at the top concentration
Outline: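 NTMT1 125nM + cpds (various conc.), 1 min RT; add SAM 100uM/SAHH 10uM/ThioGlo3 15uM (addition mix). SAHH-coupled thiol detection, Ex340/Em450, t0 and 30 min RT; signal normalized to background. LOPAC 1280-cpd pilot.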
% is scaled to controls: 0 for no effect and ±100 for the full control effect; potency is read from the fitted curve at half-maximal effect.

Chain of N-terminal Xaa-Pro-Lys N-methyltransferase 1 (Homo sapiens) (Q9BV86 whole entry, looked up): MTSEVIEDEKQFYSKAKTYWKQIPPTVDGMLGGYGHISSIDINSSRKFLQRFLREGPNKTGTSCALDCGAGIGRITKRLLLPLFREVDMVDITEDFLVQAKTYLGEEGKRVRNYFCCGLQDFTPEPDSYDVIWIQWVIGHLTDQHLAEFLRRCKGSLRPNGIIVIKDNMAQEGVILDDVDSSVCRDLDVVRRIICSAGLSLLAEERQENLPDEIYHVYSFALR

| SMILES | activity change, negative = inhibition | Potency |
| --- | --- | --- |
| NCCCCNCCCN | -3.41% | – |
| CC(C)c1ccc2c(c1)c(SC(C)(C)C)c(CC(C)(C)C(=O)O)n2Cc1ccc(Cl)cc1 | 28.9% | – |
| CC1(C)C(=O)N(CCN2CCC(C(=O)c3ccc(F)cc3)CC2)c2ccccc21 | -20.8% | – |
| CC(=O)NC[C@H]1CN(c2ccc(N3CCOCC3)c(F)c2)C(=O)O1 | -14% | – |
| O=C(O)c1cccnc1Nc1cccc(C(F)(F)F)c1 | -19.9% | – |
| NNc1nncc2ccccc12 | – | 79.4 µM (active) |
| Cc1cc(O)c2c(c1)C(=O)c1cc(O)cc(O)c1C2=O | – | 17.8 µM (active) |
| Clc1ccc2c(N3CCN(CCCN4CCN(c5ccnc6cc(Cl)ccc56)CC4)CC3)ccnc2c1 | – | 50.1 µM (active) |
| Cc1c(OCC(F)(F)F)ccnc1CS(=O)c1nc2ccccc2[nH]1 (stereo not drawn) | – | 50.1 µM (active) |
| Nc1nc(N)c(N=O)c(OCC2CCCCC2)n1 | -22.1% | – |
| CNC[C@H](O)c1ccc(O)c(O)c1 | -15.5% | – |
| CC1(C)NC(=O)N(c2ccc([N+](=O)[O-])c(C(F)(F)F)c2)C1=O | -25.1% | – |
| COc1ccccc1N1CCN(CCN(C(=O)C2CCCCC2)c2ccccn2)CC1 | -22.1% | – |
| Cc1cccc(-c2[nH]ncc2-c2ccc3ncccc3n2)n1 | -23.5% | – |
| C[C@@H](c1ncncc1F)[C@](O)(Cn1cncn1)c1ccc(F)cc1F | -9.84% | – |
| O=C(c1ccccc1)c1ccc2n1CCC2C(=O)O (stereo not drawn) | -27.7% | – |
| C[C@@H](N)C1CCC(C(=O)Nc2ccncc2)CC1 (stereo partly drawn) | -14.4% | – |
| CC(=O)N1CCN(c2ccc(OC[C@H]3CO[C@](Cn4ccnc4)(c4ccc(Cl)cc4Cl)O3)cc2)CC1 | – | 50.1 µM (active) |
